Assay outcomes: PubChem BioAssay, Broad Institute
PAX8 inh HTS: inhibitors of PAX8-driven TPO luciferase reporter, primary screen, RMG-I cells, single concentration | SteadyGlo, 24 h | inhibition, % at 12.6 µM | 1.2% of 360,000 active | AID 652154, 2013;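 active means mean replicate inhibition at least 60% with every replicate also reaching 60%; inconclusive means only one of the two criteria is met; inactive means mean below 60% and not all replicates reaching 60%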;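 further: luciferase light reporting Pax8 driven TPO promoter activity; plate controls were median of neutral control wells for no effect and mitoxantrone controls for full effect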
LMP1 NFkB inh: EBV LMP1-driven NF-kappaB luciferase reporter inhibitors, primary screen, cell-based, luminescence, single point; LMP1-induced NF-kappaB luciferase reporter cells; inhibition, % at 12.5 µM; 0.69% of 350,000 active; AID 504558, 2011; in the data active means inhibition above about 41%; inconclusive means no clear call, values can overlap the other calls;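 further: 0% = neutral control wells and 100% = reference inhibitor control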
NSD2 HMT inh: NSD2 histone methyltransferase inhibitors, primary screen, biochemical, AlphaScreen, single concentration, set 2. AID 743445, 2014. NSD2 peptide methylation, 120 min. 0.54% of 310,000 active. inhibition, % at 12.5 µM. Histone-lysine N-methyltransferase NSD2 (Homo sapiens), O96028; in the data active means inhibition above about 50%
N-glyco inh: increase of ERlucT glycosylation luciferase signal, primary screen, N-linked glycosylation inhibitor project, D54 ERlucT cells, luminescence, set 2. D54 ERlucT glycosylation luciferase reporter, 24 h; percent of 100 nM tunicamycin response. 0.23% of 360,000 active. reporter increase, % at 12.5 µM. AID 588692, 2011;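 active means mean luciferase reporter signal, scaled so untreated is 0 and the glycosylation-blocking control 100, at or above a set limit in every replicate; inconclusive means mean reaches the limit but not every replicate does; inactive means mean below the limit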;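 further: luciferase carries N-glycosylation sites so blocking glycosylation raises the light; 0% = median of neutral control wells and 100% = median of 100 nM tunicamycin wells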
Shn3 3UTR inh: reduction of Shn3 3'UTR firefly luciferase signal, primary screen, Schnurri-3 inhibitor project, cell-based, Clone20 osteoblasts, set 2. inhibition, % at 12.5 µM. 0.52% of 360,000 active. Clone20 osteoblast Shn3 3'UTR firefly luciferase, 24 h. AID 588674, 2011;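 active means mean inhibition of at least 75% with every replicate also reaching 75%; inconclusive means mean inhibition at least 75% but some replicate below; inactive means mean inhibition below 75%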;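 further: 0% = median of neutral control wells and 100% = pilot-screen positive control compound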
Env fusion inh: inhibitors of HIV-1 Env-driven cell-cell fusion, primary screen, HeLa-JRFL effector, CEM21 target cells, luciferase | inhibition, % at 12.3 µM | 1.1% of 360,000 active;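 active means mean replicate inhibition score of at least 50 and every replicate individually at or above 50; inconclusive means only one of the two criteria met; inactive means mean below 50 and not all replicates reaching 50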;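 further: 0% = plate neutral controls and 100% = maraviroc near 300 nM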
Starred values were filed as active, the others as inactive; ? = inconclusive; nt = no result given; [ ] = remark or other dose. Shown are actives, neighbours in structure and some others; about 2.8% of the full set was active somewhere.

SMILES	PAX8 inh HTS	LMP1 NFkB inh	NSD2 HMT inh	N-glyco inh	Shn3 3UTR inh	Env fusion inh
CCCCCc1nc2c(c(=O)c3ccccc3n2C)c(=O)n1C1CCCCCC1	nt	0.9	0.3	6.6	90.1*	-28.8
CCC(c1nnnn1-c1ccc2c(c1)OCCO2)N1CCC(n2c(=O)[nH]c3ccccc32)CC1 (stereo unspecified)	84.6*	nt	nt	-0.5	18.9	33.9
CCCCCc1nc2ccccc2c(=O)n1-c1ccccc1[N+](=O)[O-]	-4.9	1.8	2.7	-3.0	28.8	12.3
CC(Cc1ccc(O)cc1)NCC(O)c1ccc(O)c(O)c1 (stereo unspecified)	-0.2	8.5	126.0*	2.9	15.9	1.1
O=c1c2ccccc2nc(CN2CCCCCC2)n1-c1ccc(F)cc1	nt	2.6	16.3	0.7	10.6	70.7*
C=C1C(=O)OC2CC3(C)OC3C3OC3C3=CC(OC3=O)C12 (stereo unspecified)	nt	nt	nt	11.5	94.2*	nt
COc1ccc(C#Cc2ccc([C@@H]3[C@@H](CO)N4CCCCN(C(=O)Cc5ccccc5)C[C@H]34)cc2)cc1	2.4	nt	nt	nt	nt	nt
CN1CCN(C(=O)COc2ccc(-c3nc4ccccc4s3)cc2)CC1	nt	59.3*	nt	-11.9	19.5	nt
CNCC(O)c1ccc(O)cc1 (stereo unspecified)	-18.3	nt	nt	1.0	11.7	-11.4
O=C(NCCN1CCC2(CC1)C(=O)NCN2c1ccccc1)c1cccc2c1-c1ccccc1C2=O	-2.4	nt	nt	nt	nt	-8.6
Cn1c(NN=O)nc2ccccc21	36.8	5.5	-5.3	-5.2	89.6*	-8.7
COC12CCC3(CC1C(C)(O)C(C)(C)C)[C@H]1Cc4ccc(O)c5c4[C@@]3(CCN1CC1CC1)C2O5 (stereo partly specified)	nt	-206.2	nt	58.9*	26.2	nt
CCOC(=O)[C@]12Cc3cc(OC)ccc3[C@H]1N(C)C(=O)c1ccccc12	-50.7	nt	nt	nt	nt	5.6
N/C(=N\N=C/c1ccc(-c2ccc(O)c(C(=O)O)c2)o1)N[N+](=O)[O-]	nt	4.6	120.8*	1.2	-12.7	-70.9
C[C@@H]1CN(C2CCC(C#N)(c3ccc(F)cc3)CC2)CC[C@]1(C(=O)O)c1ccccc1 (stereo partly specified)	-28.1	79.0*	nt	1.4	5.6	-23.6
CCCCCCCCCCCCCCCC[N+](C)(C)C	92.9*	16.2	nt	-16.6	94.5*	0.5
CC1OC(OC2C=C3CCC4C(CCC5(C)C(c6ccc(=O)oc6)CCC45O)C3(C)CC2)C(O)C(OC2OC(CO)C(O)C(O)C2O)C1O (stereo unspecified)	106.0*	89.2*	-0.1	-17.5	-4.2	63.2*
COc1ccc(CN2Cc3cnnn3-c3ccccc3C2C#N)cc1 (stereo unspecified)	62.1*	14.9	nt	21.4	-21.2	-48.1
CN1Cc2cnnn2-c2ccccc2C1C#N (stereo unspecified)	-6.8	-9.4	nt	14.1	-9.1	-14.8
Cc1cccc(S(=O)(=O)N2[C@@H]3Cn4c(ccc(-c5ccc(F)cc5)c4=O)[C@H]2[C@@H](C(=O)O)[C@@H]3CO)c1	nt	nt	nt	nt	nt	3.6[16.7 µM]
O=C1Nc2ccccc2/C1=C/c1cnc[nH]1	nt	-0.7	2.5	17.6	-5.2	nt
CSCCC(c1nnnn1-c1ccc2c(c1)OCCO2)N1CCC(n2c(=O)[nH]c3ccccc32)CC1 (stereo unspecified)	93.4*	nt	nt	2.3	73.0	7.4
O=C(Cc1ccccc1)N1CCCCN2[C@H](CO)[C@@H](c3ccc(-c4ccccc4)cc3)[C@H]2C1	-6.8	nt	nt	nt	nt	nt
C=C1C(=O)OC2CC3(C)OC3CCC(C)=CC(OC(C)=O)C12 (stereo unspecified)	95.3*	55.2*	-2.3	-12.2	2.3	33.4
Cn1nc(-c2ccc(OCC(=O)N3CCN(Cc4ccccc4)CC3)cc2)c2ccccc2c1=O	nt	20.8	3.0	-1.0	89.0*	71.3*
SMILES	PAX8 inh HTS	LMP1 NFkB inh	NSD2 HMT inh	N-glyco inh	Shn3 3UTR inh	Env fusion inh
COC(=O)C1=C(c2ccc(OC(F)(F)F)cc2)C[C@@H]2CC[C@H]1N2C(=O)N1CCCC1	12.1	9.6	nt	-4.4	62.4	58.3*
CN(C)CC#Cc1ccc([C@@H]2[C@@H](CO)N3CCCCN(C(=O)Cc4ccccn4)C[C@H]23)cc1	-5.8	nt	nt	nt	nt	nt
O=C1/C(=C/c2ccccc2)C[C@@]2(O)[C@H]3Cc4ccc(O)c5c4[C@@]2(CCN3CC2CC2)C1O5 (stereo partly specified)	nt	19.8	nt	-23.5	95.2*	nt
CN1C2CCC1/C(=C/c1ccccn1)C(=O)/C2=C\c1ccccn1	106.6*	92.6*	16.4	-19.6	92.7*	60.2*
CCOC(=O)[C@]12Cc3cc(Cl)ccc3[C@H]1N(C)C(=O)c1ccccc12	14.1	nt	nt	nt	nt	24.8
O=C(Cc1ccccc1)N1CCCCN2[C@@H](CO)[C@H](c3ccc(C#Cc4ccccc4)cc3)[C@@H]2C1	26.7	nt	nt	nt	nt	nt
C[N+]1(C)C2CCC1CC(OC(=O)C(CO)c1ccccc1)C2 (stereo unspecified)	-17.5	1.5	nt	0.5	-3.8	17.1
N#CC1(c2ccccc2)CCN(C2CC(=O)N(c3ccc(F)cc3)C2=O)CC1 (stereo unspecified)	-1.1	4.7	0.1	0.7	8.5	-2.2
CC=Cc1ccc2n(c1=O)C[C@H]1[C@H](CO)[C@@H](C(=O)OC)[C@@H]2N1CC1CCCCC1 (mixture of isomers)	11.7	nt	nt	nt	nt	nt
CC(=O)OCC12CC(OC(=O)CC(C)C)C(C)=CC1OC1C(O)C(OC(C)=O)C2(C)C12CO2 (stereo unspecified)	102.4*	88.4*	-1.4	-18.3	93.2*	67.2*
CP(=O)(O)CN1CCCCC1	-3.8	2.6	0.0	2.5	-0.2	6.4
COc1ccc(CCNC2CCCCC2)cc1	7.4	-7.1	16.1	0.8	-23.8	10.2
COc1cc(C2c3cc4c(cc3CC3COC(=O)C32)OCO4)cc(OC)c1O (stereo unspecified)	74.9*	1.1	6.1	?	-31.8	-36.6
N#Cc1cccc(-c2ccc([C@@H]3[C@@H](CO)N4CCCCN(C(=O)Cc5cccnc5)C[C@@H]34)cc2)c1	-4.7	nt	nt	nt	nt	nt
O=C(Cc1ccccn1)N1CCCCN2[C@H](CO)[C@@H](c3ccc(Br)cc3)[C@@H]2C1	-25.5	nt	nt	nt	nt	nt
O=[N+]([O-])c1ccc(N2CCNCC2)cc1N1CCCCC1	83.1*	-4.6	5.4	-1.8	-7.9	-11.6
